According to PubChem BioAssay AID720648 (The Scripps Research Institute Molecular Screening Center, 2013):
Hit rate of the full screen: of about 370,000 compounds, about 3,100 (0.84%) were called active. What follows is part of a selection rich in actives, with near analogues and random picks from the rest. Values without a mark were called inactive.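 Rule for the calls: active = inhibition above the mean of compounds lying between control limits plus 3 SD, set per campaign (cut at about 8.5% in these data); inactive = the rest.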

What follows are molecules tested against Disintegrin and metalloproteinase domain-containing protein 17 (Homo sapiens) (UniProt P78536) (assay: ADAM17 inhibitors, primary screen, biochemical, QFRET (AID 720648;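 note: 0% = DMSO-only wells as the low control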)). Conditions: recombinant ADAM17, EDANS/DABCYL FRET peptide cleavage; at 6.95 µM; active compounds read high.
Sequence of Disintegrin and metalloproteinase domain-containing protein 17 (Homo sapiens) (P78536 215-824 limits assumed): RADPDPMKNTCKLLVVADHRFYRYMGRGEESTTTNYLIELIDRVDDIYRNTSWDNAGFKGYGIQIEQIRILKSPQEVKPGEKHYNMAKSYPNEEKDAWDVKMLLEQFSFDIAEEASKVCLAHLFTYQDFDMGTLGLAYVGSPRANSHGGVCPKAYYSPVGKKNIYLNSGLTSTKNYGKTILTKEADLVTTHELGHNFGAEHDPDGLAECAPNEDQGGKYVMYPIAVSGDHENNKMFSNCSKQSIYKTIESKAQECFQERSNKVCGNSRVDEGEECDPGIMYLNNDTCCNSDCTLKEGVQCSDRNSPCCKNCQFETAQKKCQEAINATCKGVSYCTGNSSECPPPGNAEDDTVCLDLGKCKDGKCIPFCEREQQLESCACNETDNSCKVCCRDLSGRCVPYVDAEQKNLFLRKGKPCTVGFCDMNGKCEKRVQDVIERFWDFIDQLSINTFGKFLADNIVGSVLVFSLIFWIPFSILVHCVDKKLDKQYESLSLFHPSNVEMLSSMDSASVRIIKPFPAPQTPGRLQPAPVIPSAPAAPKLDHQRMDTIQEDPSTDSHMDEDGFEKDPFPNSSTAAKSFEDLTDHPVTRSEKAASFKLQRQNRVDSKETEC
`CCCCn1nnnc1C(c1cccc(OC)c1OC)N1CCN(C/C=C/c2ccccc2)CC1` (configuration not stated) showed an inhibition of 3.3%. `Cn1nc(C(F)(F)F)c(-c2ccc(F)cc2)c1NC(=O)CSCC(=O)O` showed an inhibition of -2.02%. With `CCC(=O)c1c(CC)c2n3c1=CC[C@H]3CC(Br)C=2` (some centres not stated) the inhibition was -4.68%. `C=CCN1C(C(=O)OC)CN(Cc2cn(Cc3ccccc3)nn2)CCS1(=O)=O` (configuration not stated) showed an inhibition of 1.41%. For `CC(C)N(C(=O)[C@H]1C[C@H](CC(=O)NC(C)(C)C)C(=O)N2CCc3c([nH]c4ccc(Cl)cc34)[C@]12C)C(C)C`, the inhibition was 8.65% (active). For `C[C@@H]1COc2cccc(N3CCCC3)c2S(=O)(=O)N1C`, the inhibition was -5.16%. `O=C(CN1CCN(c2nc(-c3ccccc3)cs2)CC1)NCc1ccc2c(c1)OCO2` was tested, and the inhibition was 11.7% (active). In the case of `Cc1ccc(-c2n[nH]c(=S)n2/N=C/c2cc3c(cc2[N+](=O)[O-])OCO3)cc1`, the inhibition is reported as 8.7% (active). Molecule `O=C(NCCCn1ccnc1)Nc1ccc(Cl)cc1Cl` has an inhibition of -2.99%. `COc1ccc(Cl)cc1NC(=O)COC(=O)c1ccc(Br)o1` showed an inhibition of -0.97%. For `COc1ccc(-c2ccc(CN3C(CC(C)C)C(=O)N(Cc4cn(CC5CCCCC5)nn4)CCS3(=O)=O)cc2)cn1` (configuration not stated), the inhibition was 3.81%. For `CSCCC(NC(=O)COc1ccccc1)C(=O)N1CCN(c2cccc(C(F)(F)F)c2)CC1` (configuration not stated), the inhibition was 0.72%. Work on `COc1ccc(-n2c(SCC(=O)NC3CCCC3)nnc2-c2ccncc2)cc1` yielded an inhibition of -3.54%. For `C[C@@H]1CN([C@H](C)CO)C(=O)CCCn2nncc2CO[C@@H]1CN(C)C(=O)OCc1ccccc1`, the inhibition was -3.01%. Work on `O=C(CSc1nc2ccccc2n1Cc1ccccc1Cl)N/N=C\c1c[nH]c2ccccc12` yielded an inhibition of 4.92%. For `CCOC(=O)c1cccc(NC(=O)CCn2nnc3ccccc32)c1`, the inhibition was -1.7%. `C=CCN1[C@@H](Cc2ccccc2)COc2cccc(N3CCSCC3)c2S1(=O)=O` was tested, and the inhibition was -1.76%. With `Cc1sc2nc(SCC(=O)c3ccc(O)c(O)c3)n(Cc3ccco3)c(=O)c2c1C` the inhibition was 10.2% (active). `Cc1ccccc1OS(=O)(=O)c1cccc([N+](=O)[O-])c1` showed an inhibition of 3.53%. For `O=C(O)CCC(=O)N(Cc1ccco1)c1nc(-c2ccccc2)cs1`, the inhibition was -2.47%. With `C[C@@H]1ON(C)[C@H]2C[C@H]3c4[nH]c5cccc(-c6ccc7c(c6)OCO7)c5c4CCN3C[C@@H]12` the inhibition was -16.2%. For `C=CCN1C(=O)[C@@H](CC(=O)NCCCCc2ccccc2)[C@]2(C(=O)OCC)CCCCC/C=C/12`, the inhibition was 3.44%. With `O=C(OCc1ccc(-c2ccccc2)cc1)c1cccc(O)c1` the inhibition was 9.14% (active). `COc1ccc(C(C(=O)NC2CCCCC2)N(C(=O)CCl)c2ccccc2Cl)cc1` (configuration not stated) gave an inhibition of -0.76%. For `CC(=O)c1ccc(Cc2ncc(C(F)(F)F)cc2Cl)s1`, the inhibition was -2.56%. In the case of `CC(=O)NC(Cc1ccccc1)C(=O)NC1CCN(c2ncccc2[N+](=O)[O-])CC1` (configuration not stated), the inhibition is reported as -2.81%. `O=S1(=O)c2c(NCc3ccco3)cccc2Oc2ccccc2CN1Cc1cn(Cc2cccc(C(F)(F)F)c2)nn1` was tested, and the inhibition was -1.67%. Work on `COc1ccc(C2(CNC(=O)Cc3ccc(OC)c(OC)c3)CCCC2)cc1` yielded an inhibition of 0.4%. With `Cc1ccc(-n2c(COc3ccccc3)nnc2SCC(=O)Nc2ccc3c(c2)OCCO3)cc1` the inhibition was 10.3% (active). `Cc1cc(C)cc(NS(=O)(=O)c2ccc(Oc3ncc(C(F)(F)F)cc3Cl)cc2)c1` was tested, and the inhibition was 10.8% (active). For `CCS(=O)(=O)Nc1ccc(C2=NN(S(=O)(=O)c3ccc(F)cc3)C(c3ccco3)C2)cc1` (configuration not stated), the inhibition was 3.46%. `C=CCOc1ccc(/C=N/n2cncn2)cc1OC` showed an inhibition of -11.9%. Work on `CC(=O)OCCN1CCCC12CCC(c1ccccc1)CC2` (configuration not stated) yielded an inhibition of -1.85%. For `Cc1cccc([C@@H]2[C@@H]3C(=O)N(Cc4ccccc4)C(=O)[C@@H]3[C@]3(Cc4ccc(Cl)cc4)C(=O)N(c4cccc(Cl)c4)C(=O)N23)c1`, the inhibition was 1.28%. `C=CCOC/C=C/C#CCN(CC=C)Cc1ccc(OC)cc1OC` showed an inhibition of -0.84%. `C[C@@H]1CN([C@H](C)CO)C(=O)c2cc(-c3ccc(F)cc3)cnc2O[C@H]1CN(C)C(=O)c1ccc(F)cc1` was tested, and the inhibition was 11.7% (active). Work on `CC(CCN1CCC(C(O)(c2ccccc2)c2ccccc2)CC1)Oc1ccc(C(F)(F)F)cc1` (configuration not stated) yielded an inhibition of 3.8%.
